The record followed here is ChEMBL document CHEMBL2218924, “A broad activity screen in support of a chemogenomic map for kinase signalling research and drug discovery” (Biochem J, 2013).

Test [1] addresses Tyrosine-protein kinase SYK (Homo sapiens) (UniProt P43405). The settings on record: at 10 µM.
Test [2] deals with T1, Serine/threonine-protein kinase TAO1 (Homo sapiens) (UniProt Q7L7X3).
T1 sequence (whole entry): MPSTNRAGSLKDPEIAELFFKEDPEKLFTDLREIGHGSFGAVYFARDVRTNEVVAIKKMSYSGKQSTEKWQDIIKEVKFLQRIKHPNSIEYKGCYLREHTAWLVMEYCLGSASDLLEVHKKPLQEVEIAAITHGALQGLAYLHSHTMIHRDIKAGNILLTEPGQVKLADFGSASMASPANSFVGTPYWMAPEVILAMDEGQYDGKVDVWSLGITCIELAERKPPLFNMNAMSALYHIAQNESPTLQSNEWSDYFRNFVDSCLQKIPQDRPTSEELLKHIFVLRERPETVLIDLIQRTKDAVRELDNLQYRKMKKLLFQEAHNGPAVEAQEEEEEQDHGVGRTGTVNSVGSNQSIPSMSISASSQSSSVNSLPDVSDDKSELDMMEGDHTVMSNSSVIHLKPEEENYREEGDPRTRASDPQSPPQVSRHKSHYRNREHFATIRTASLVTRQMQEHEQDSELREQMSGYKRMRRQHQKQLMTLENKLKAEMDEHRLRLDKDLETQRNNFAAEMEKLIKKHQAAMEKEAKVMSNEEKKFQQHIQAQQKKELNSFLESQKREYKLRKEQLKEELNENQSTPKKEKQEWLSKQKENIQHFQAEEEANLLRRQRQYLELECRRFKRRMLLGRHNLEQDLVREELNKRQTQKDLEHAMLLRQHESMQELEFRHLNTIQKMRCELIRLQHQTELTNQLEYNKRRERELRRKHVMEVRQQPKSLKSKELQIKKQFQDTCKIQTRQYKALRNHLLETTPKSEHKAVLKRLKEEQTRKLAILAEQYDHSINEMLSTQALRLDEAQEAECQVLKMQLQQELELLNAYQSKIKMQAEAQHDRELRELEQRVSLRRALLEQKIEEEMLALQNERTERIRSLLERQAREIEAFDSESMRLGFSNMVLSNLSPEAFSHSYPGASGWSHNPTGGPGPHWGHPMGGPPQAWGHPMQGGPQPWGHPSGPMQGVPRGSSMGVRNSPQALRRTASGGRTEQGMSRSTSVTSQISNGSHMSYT
Particulars: at 10 µM.

Test [3] deals with T2, Serine/threonine-protein kinase TAO2 (Homo sapiens) (UniProt Q9UL54).
T2 sequence (whole entry): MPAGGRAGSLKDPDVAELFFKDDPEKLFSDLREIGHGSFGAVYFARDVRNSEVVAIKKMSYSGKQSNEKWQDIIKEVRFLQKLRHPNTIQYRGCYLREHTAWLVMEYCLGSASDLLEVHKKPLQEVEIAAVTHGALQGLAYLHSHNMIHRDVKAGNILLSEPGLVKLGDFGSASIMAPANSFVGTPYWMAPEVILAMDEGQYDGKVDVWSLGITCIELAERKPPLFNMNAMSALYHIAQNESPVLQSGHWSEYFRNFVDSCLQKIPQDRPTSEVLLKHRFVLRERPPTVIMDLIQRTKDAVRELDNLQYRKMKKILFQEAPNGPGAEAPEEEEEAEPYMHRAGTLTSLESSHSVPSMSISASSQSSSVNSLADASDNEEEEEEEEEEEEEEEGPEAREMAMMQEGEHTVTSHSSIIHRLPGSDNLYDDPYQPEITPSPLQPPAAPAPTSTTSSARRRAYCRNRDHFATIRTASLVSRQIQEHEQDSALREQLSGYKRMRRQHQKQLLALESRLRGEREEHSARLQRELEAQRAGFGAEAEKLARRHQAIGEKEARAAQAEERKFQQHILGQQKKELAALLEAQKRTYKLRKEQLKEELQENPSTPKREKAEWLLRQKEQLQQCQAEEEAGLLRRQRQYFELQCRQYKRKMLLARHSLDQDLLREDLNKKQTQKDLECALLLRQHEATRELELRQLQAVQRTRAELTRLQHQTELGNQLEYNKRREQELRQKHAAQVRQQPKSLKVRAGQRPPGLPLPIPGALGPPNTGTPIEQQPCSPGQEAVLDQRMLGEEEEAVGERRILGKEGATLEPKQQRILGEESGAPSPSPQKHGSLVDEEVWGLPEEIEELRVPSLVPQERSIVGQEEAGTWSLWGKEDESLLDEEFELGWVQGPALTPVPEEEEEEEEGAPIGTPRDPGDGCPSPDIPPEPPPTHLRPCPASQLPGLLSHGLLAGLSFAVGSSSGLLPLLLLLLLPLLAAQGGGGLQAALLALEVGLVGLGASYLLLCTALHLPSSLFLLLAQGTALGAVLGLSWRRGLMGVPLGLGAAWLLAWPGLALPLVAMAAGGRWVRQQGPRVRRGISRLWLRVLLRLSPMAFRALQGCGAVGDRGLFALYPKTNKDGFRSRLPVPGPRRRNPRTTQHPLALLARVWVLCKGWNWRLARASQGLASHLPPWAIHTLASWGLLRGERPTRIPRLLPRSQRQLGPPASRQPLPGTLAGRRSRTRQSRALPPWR
The settings on record: at 10 µM.

Test [4] has as its target T3, Serine/threonine-protein kinase TBK1 (Homo sapiens) (UniProt Q9UHD2).
T3 sequence (whole entry): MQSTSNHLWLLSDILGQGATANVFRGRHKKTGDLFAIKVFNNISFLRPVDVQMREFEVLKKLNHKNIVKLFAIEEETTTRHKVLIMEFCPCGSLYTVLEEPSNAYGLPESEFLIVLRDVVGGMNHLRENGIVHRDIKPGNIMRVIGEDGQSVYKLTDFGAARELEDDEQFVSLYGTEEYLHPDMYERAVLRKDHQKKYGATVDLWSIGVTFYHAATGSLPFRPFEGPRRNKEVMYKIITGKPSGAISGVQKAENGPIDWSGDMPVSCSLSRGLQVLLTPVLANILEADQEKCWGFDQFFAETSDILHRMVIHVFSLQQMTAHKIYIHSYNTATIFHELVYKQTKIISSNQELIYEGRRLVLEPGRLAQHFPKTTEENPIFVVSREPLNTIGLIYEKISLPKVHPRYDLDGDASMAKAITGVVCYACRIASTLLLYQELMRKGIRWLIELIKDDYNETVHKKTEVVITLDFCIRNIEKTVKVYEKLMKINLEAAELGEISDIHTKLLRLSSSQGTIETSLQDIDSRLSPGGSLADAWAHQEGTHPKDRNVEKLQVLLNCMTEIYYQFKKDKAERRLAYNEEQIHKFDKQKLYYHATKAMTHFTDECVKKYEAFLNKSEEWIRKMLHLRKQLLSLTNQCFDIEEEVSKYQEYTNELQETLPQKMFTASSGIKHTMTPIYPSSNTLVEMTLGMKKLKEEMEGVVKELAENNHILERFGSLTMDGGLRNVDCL
The settings on record: at 1 µM.

Test [5] deals with T3, Serine/threonine-protein kinase TBK1 (Homo sapiens). Particulars: at 10 µM.
The target in test [6] is T4, TGF-beta receptor type-1 (Homo sapiens) (UniProt P36897).
T4 sequence (whole entry): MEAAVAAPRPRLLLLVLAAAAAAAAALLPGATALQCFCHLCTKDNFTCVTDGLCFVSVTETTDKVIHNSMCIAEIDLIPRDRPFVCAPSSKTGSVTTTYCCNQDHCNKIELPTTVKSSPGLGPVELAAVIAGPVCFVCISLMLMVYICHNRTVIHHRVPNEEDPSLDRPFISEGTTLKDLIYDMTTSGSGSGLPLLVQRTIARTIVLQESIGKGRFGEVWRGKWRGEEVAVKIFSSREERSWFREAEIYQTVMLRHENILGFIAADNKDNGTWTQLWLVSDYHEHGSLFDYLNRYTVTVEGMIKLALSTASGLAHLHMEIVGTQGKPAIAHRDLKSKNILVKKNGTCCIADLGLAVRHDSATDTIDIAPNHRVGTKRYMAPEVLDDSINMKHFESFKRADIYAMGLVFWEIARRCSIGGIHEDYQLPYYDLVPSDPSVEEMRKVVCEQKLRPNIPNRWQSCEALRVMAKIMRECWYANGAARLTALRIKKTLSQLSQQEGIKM
Particulars: at 1 µM.

Test [7] has as its target T4, TGF-beta receptor type-1 (Homo sapiens). The settings on record: at 10 µM.
Test [8] deals with T5, Inhibitor of nuclear factor kappa-B kinase subunit alpha (Homo sapiens) (UniProt O15111).
T5 sequence (whole entry): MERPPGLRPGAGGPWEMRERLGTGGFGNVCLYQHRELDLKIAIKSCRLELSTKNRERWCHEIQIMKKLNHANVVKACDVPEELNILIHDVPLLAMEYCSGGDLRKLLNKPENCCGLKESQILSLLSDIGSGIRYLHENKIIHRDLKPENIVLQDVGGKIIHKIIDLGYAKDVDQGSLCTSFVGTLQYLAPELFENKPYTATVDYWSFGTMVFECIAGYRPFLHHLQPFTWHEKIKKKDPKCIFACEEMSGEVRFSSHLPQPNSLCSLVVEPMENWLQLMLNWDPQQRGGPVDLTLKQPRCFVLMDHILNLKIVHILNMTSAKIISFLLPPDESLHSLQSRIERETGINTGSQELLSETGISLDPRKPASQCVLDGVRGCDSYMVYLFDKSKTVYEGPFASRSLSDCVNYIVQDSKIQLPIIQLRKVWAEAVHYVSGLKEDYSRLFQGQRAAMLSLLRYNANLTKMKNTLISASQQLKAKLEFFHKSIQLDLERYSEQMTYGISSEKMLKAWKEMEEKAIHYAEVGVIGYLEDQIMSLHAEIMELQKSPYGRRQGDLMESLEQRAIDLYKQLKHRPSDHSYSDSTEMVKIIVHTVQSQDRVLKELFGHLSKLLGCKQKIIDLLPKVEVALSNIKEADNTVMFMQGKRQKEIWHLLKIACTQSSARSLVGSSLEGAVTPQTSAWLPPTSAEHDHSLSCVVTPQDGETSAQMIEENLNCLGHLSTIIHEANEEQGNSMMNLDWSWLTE
The settings on record: at 1 µM.

For test [9], the target named is T5, Inhibitor of nuclear factor kappa-B kinase subunit alpha (Homo sapiens). The settings on record: at 10 µM.
Test [10] concerns the target T6, Inhibitor of nuclear factor kappa-B kinase subunit beta (Homo sapiens) (UniProt O14920).
T6 sequence (whole entry): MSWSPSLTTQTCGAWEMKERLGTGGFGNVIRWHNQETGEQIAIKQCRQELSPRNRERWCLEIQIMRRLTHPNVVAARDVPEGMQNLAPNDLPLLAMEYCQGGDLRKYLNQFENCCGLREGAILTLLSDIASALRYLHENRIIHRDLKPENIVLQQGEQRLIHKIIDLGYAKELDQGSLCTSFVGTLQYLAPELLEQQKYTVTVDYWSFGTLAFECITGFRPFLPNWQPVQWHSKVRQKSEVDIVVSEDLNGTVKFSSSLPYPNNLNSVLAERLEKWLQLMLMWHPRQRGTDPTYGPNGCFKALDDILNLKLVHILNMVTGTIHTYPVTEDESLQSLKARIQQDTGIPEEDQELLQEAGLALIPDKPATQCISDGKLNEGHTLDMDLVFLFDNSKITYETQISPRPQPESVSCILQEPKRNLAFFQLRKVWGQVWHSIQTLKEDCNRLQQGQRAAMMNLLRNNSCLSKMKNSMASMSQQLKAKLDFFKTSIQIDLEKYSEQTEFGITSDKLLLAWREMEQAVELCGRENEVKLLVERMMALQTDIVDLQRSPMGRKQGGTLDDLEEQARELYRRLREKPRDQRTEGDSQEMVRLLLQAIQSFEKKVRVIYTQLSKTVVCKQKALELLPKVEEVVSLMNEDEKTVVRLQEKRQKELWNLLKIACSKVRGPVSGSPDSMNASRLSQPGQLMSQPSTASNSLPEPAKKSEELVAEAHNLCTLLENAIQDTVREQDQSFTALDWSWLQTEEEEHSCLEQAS
Particulars: at 1 µM.

Test [11] addresses T6, Inhibitor of nuclear factor kappa-B kinase subunit beta (Homo sapiens). The settings on record: at 10 µM.

`COc1cc2c(cc1OC)-c1n[nH]c(Nc3cccc(F)c3)c1C2`: the residual activity (as a rule, the signal under treatment as a percentage of the control signal) in test [1] was 76%; in [2] it was 61%; in test [3] it was 78%; in test [4], 52%; in [5] it was 43%; in [6], 78%. Besides, the residual activity in test [7] was 66%; in test [8], 109%; in test [9], 112%; in [10], 101%; in [11], 110%.
